The values below come from PubChem BioAssay AID1345085 (National Center for Advancing Translational Sciences (NCATS), 2018).

Inconclusive results are not listed. Calls of active or inactive are those of the source. The call rests on the fitted dose curve; in most records, active means well fitted cell-killing curve with a large enough effect; inconclusive means small, poorly fitted or top-dose-only effect, or effect the other way; inactive means no such curve, though single readings can be large or run the other way.
Potency means the concentration at half of the fitted maximal effect.

The test system of the assay is HeLa. Put plainly: Confirmatory qHTS for gynecologic anti-cancer compounds from libraries of approved drugs and bioactive compounds. Further: nearly all actives have a fitted effect of over 55% in size. The settings on record: gynecologic cancer cell panel viability, ATPlite luminescence, 48 h; series mostly up to 57.6 µM. The procedure, abridged: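 Cells (1,000/well) were plated, left 16 h at 37 C/5% CO2, then given compound at 11 concentrations (1:3) from 57.5 uM to 0.977 nM for 48 h. ATPlite luminescence after 15 min at room temperature gave IC50 values.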
(In general: Quantitative high-throughput screening tests each substance at several concentrations.)
On to `CN1CCN(Cc2ccc(NC(=O)Nc3ccc(Oc4cc(NC(=O)C5CC5)ncn4)cc3)cc2C(F)(F)F)CC1`, for which the Potency was 0.306 µM (active). `Cc1c(NC(=O)OCC2COCCN2)cn2ncnc(Nc3ccc4c(cnn4Cc4cccc(F)c4)c3)c12` (configuration not stated): the Potency is 34.3 µM (active). For the molecule `CC(=O)OC12COC1CC(O)C1(C)C(=O)C(O)C3=C(C)C(OC(=O)C(O)C(NC(=O)OC(C)(C)C)c4ccccc4)CC(O)(C(OC(=O)c4ccccc4)C21)C3(C)C` (configuration not stated), the Potency was 0.0097 µM (active). On to `COc1cc(C(=O)N2CCC(N3CCN(C)CC3)CC2)ccc1Nc1ncc2c(n1)N(C)c1ccccc1C(=O)N2C`, for which the Potency is 17.2 µM (active). On to `Nc1ncnc2c1ncn2[C@@H]1O[C@H](CO)C[C@H]1O`, for which the Potency entry is “inactive”. On to `Fc1cc(-c2cccc3ncc(-c4cnn(C5CCNCC5)c4)nc23)cc(F)c1CN1CCOCC1`, for which the Potency was 24.3 µM (active).

For `CCc1nc(C(N)=O)c(Nc2ccc(N3CCC(N4CCN(C)CC4)CC3)c(OC)c2)nc1NC1CCOCC1`, the Potency is 3 µM (active). `Cn1c(=O)c(-c2c(Cl)cccc2Cl)cc2cnc(Nc3cccc(C(=O)O)c3)nc21`: the Potency is 2.43 µM (active). In the case of `CC1(C)[C@@H](O)CC[C@]2(C)[C@H]3C(=O)C=C4[C@@H]5C[C@@](C)(C(=O)O)CC[C@]5(C)CC[C@@]4(C)[C@]3(C)CC[C@@H]12`, the Potency result was “inactive”. For the molecule `COC(C(=O)N1Cc2[nH]nc(NC(=O)c3ccc(N4CCN(C)CC4)cc3)c2C1)c1ccccc1` (configuration not stated), the Potency is 0.243 µM (active). Turning to `CCS(=O)(=O)N1CCN(c2ccc(Nc3ncc(C(N)=O)c(NC4CC4)n3)cc2)CC1`, the Potency was 4.85 µM (active). For `CNc1nccc(-c2cccnc2Oc2cc(C(=O)Nc3cccc(C(F)(F)F)c3)ccc2C)n1`, the Potency was 15.3 µM (active).
